Source: ChEMBL document CHEMBL3988442, “University of Dundee, Small-Polar-MMV Screening Library” (2021)
The campaign covered roughly 48,000 compounds. About 13,000 (27%) showed an effect of 50% or more. The list shows a part of the results.

system: Wolbachia pipientis; test: Anti-Wolbachia Cell-Based Screen; format: functional; parameters: scale not given: in the data most compounds retested in dose-response had high values; conditions: 5 µM

Compound | Percent Effect [%]
c1cc(-c2ccc3c(c2)CCC32CCNCC2)ccn1 | -7.075
O=C(NC1CC1)N1CC[C@H]2[C@H]1CCN2c1nncs1.O=C(O)C(F)(F)F | 6.883
CC(C)N1CCC(CNC(=O)COc2ccc(F)cc2F)C1 (stereo not given) | 8.17
CN1CCC(N(CCc2ccccc2)Cc2noc(C3CC3)n2)CC1 | 8.424
CCCc1noc(CN2CCC(C(=O)Nc3cnn(CC)c3)CC2)n1 | 112.1
COc1ccc(C)cc1C(=O)N1C[C@@H](CN(C)CCO)[C@@H](CO)C1 | -25.29
Cc1nn(C)c2c(=O)n(CC(=O)Nc3cc(Cl)cc(Cl)c3)nnc12 | 4.089
O=C(c1ccccc1F)N1CCOC(c2nc(-c3ncccn3)no2)C1 (stereo not given) | 128.4
COc1ccccc1OCc1cc(C(=O)N2CCCCCC2CO)n[nH]1 (stereo not given) | -25.79
CCc1cc(C(=O)N2CCCC2c2nc(O)cc(CC)n2)on1 (stereo not given) | 115.5
CC(C)n1nc(CN2CCCCC2)c2c1CN(C(=O)c1ccno1)C2.O=C(O)C(F)(F)F | 85.62
CCOc1ccc(CC(=O)N2CCN(c3nccn3CC)CC2)cc1.Cl | 105.4
Cc1ccc(C(=O)N2CCCCC2CN(C)C)cc1 (stereo not given) | 107.2
Cc1cc(C)c(CNC(=O)N2CCCC2c2ccccc2)c(=O)[nH]1 (stereo not given) | 10.36
CN(C)CCNc1cc(-c2ncccc2Cl)c2cc[nH]c2n1 | -5.947
Cc1cc(NCC(=O)N(C)C(C)c2cccs2)c(C(N)=O)cc1F (stereo not given) | -3.325
CN(C)CCOCc1nnc2n1CCN(Cc1ccoc1)CC2.O=C(O)C(F)(F)F.O=C(O)C(F)(F)F | 88.27
Cc1ccc(C(CNC(=O)Nc2cn[nH]c2)N2CCOCC2)o1 (stereo not given) | 59.24
COCCN1CCO[C@@H]2CN(C(=O)Cc3cccc(F)c3)CC[C@@H]2C1.O=C(O)C(F)(F)F | 6.529
CNc1nc(C)cc(NCc2cc(C)cc3c(C)c(C)[nH]c23)n1 | -6.475

Compound | Percent Effect [%]
Cc1nc2cc(=O)[nH]n2c(C)c1CNC(=O)C(C)Cc1ccccc1 (stereo not given) | -3.98
CNC(=O)C1CCC2(CCN(c3ncc(C)cn3)CC2)CO1 (stereo not given) | -6.735
O=C(c1ccc(Cl)cc1)N1CC2(CCNC2)OCc2ccccc21 (stereo not given) | 113.7
O=C(NCC(O)c1cccs1)c1sccc1OC(F)F (stereo not given) | 2.411
CCC[C@H]1CN(CCS(C)(=O)=O)C[C@@H]1NC(=O)c1ccccn1 | 20.97
Cn1cccc1C(CNC(=O)c1ccc(F)cc1F)N1CCCCCC1 (stereo not given) | 2.493
Cc1ccoc1C(=O)N1CC[C@H]2C[C@H](c3nnc(C4CC4)o3)O[C@@H]2C1 | 102.2
O=C(Nc1ccc(-c2ccn[nH]2)cc1)C1CCCN(Cc2ccoc2)C1 (stereo not given) | 1.932
CCn1cc(C(=O)n2nc(C)cc2C)c(S(=O)(=O)N2CCCCC2)n1 | -19.19
CSCc1cccc(S(=O)(=O)NCc2cnn(C)c2C)c1 | -8.017
Cn1nnc2c1C(COCC1CC1)CN(C(=O)C1=CCCC1)C2 (stereo not given) | -1.372
CCc1cccc(NC(=O)CCC(=O)N(C)Cc2nc(C)c[nH]2)c1 | -13.69
Cc1ccc(N(C)S(=O)(=O)c2cc(C(=O)O)cs2)c(C)c1 | 115
Cc1nn(-c2ccccn2)c(C)c1[C@@H]1C=C[C@@H](NC(=O)CCC(=O)O)C1 | -2.847
Cn1cc(CN(C(=O)c2ccc(O)c(Cl)c2)C2CC2)cn1 | 100.3
Cc1cc(F)ccc1N1CCC(N2C[C@@H](C)[C@@](C)(O)C2)CC1 | -24.61
COc1ncccc1C(=O)N1CCCC1c1nc(-c2ccccc2)no1 (stereo not given) | -0.6104
Cc1n[nH]c(C)c1Sc1ccccc1NC(=O)CN1CCCC1 | 2.491
Cc1cnn(C2CCCN(C(=O)Cc3ccc(C)s3)C2)c1 (stereo not given) | 107.6
CC(C)[C@H]1CN(Cc2ccccn2)C[C@@H]1NS(=O)(=O)C1CC1 | -5.384

Compound | Percent Effect [%]
CC(C)Cc1noc(CN2CCCN(C(=O)c3ccccc3Cl)CC2)n1 | -15.62
COc1cc(N2CCN(Cc3ccsc3)C(CCO)C2)nc(N)n1 (stereo not given) | 10.71
O=C(O)Cn1nc(C2CC2)c2c(-c3cccs3)ccnc21 | 125.7
O=C(CCc1nc(Cl)n[nH]1)N1C[C@H](CO)C[C@H](CN2CCCC2)C1 | -2.773
Cn1ccnc1CN1CCN(CC(O)c2ccco2)CC1 (stereo not given) | 3.847
CN(C)c1nc2c(c(N3CCCC4(CC3)CNC(=O)O4)n1)CCCC2 (stereo not given) | 98.47
CC(=O)Nc1ccc(C(=O)N(C)C(C)Cc2cc(C)ccn2)cn1 (stereo not given) | -9.308
COCc1noc(Cn2ccc3ncccc3c2=O)n1 | 1.423
CC(NC(=O)NCc1ccoc1)c1ccc2c(c1)CCC(=O)N2 (stereo not given) | -4.231
CSCCNC(=O)c1ccc(OC2CCN(CC(C)(C)C)CC2)c(Cl)c1 | -14.62
COc1ccc(-n2ccc(C(=O)NCCN3CCCCCC3)n2)cc1 | 92.28
Cc1cc(N2CCOCC2)ccc1NC(C)c1nc(C(C)(C)C)no1 (stereo not given) | 111.3
COCCn1ccnc1C1CCCN(C(=O)c2ccncc2F)C1 (stereo not given) | 0
COc1cccc2c1OCC(Cc1cnc(N)c(C)c1)C2 (stereo not given) | 43.69
CCc1cnc(N)nc1N1CCN(C(C)=O)CC1 | -3.404
CCc1cn[nH]c1C1CCN(C(=O)c2cc(C#N)c(=O)[nH]c2C)CC1 | 0.2267
c1cnc(NCCCOC2CCOCC2)nc1 | 1.156
CCc1nc(CC(=O)N2CCn3c(nnc3C(F)(F)F)C2)cs1 | -0.3988
CCCN(CCO)C(=O)C1CCC(=O)N(Cc2ccc(Cl)cc2)C1 (stereo not given) | -2.566
COCC1CN(CCc2ccc(OC)c(OC)c2)Cc2c1cnn2C (stereo not given) | 98.17
